Eya2 inh: inhibitors of human Eya2 phosphatase activity. Potency, µM (highest dose often 76.9 µM), hits mostly inhibitors. recombinant Eya2, OMFP fluorescence dephosphorylation (OMFP is methylfluorescein phosphate). O00167. hit rate 0.006% among 330,000
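Eya2 protein (added as 0.2 uM solution) was preincubated with compound for 10 min at ambient temperature in 50 mM HEPES pH 7.5, 50 mM NaCl, 5 uM MgCl2, 0.05% BSA, 1 mM DTT. OMFP (added at 50 uM) then reacted 10 min; fluorescence read at 485/525 nm.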
rTrxR1 inhibitor: inhibitors of rat thioredoxin reductase 1. O89049. recombinant rTrxR1, NADPH fluorescence consumption, selenite substrate. Potency, µM (series often up to 114 µM), most hits filed as inhibitors. hit rate 1% among 390,000. AID 588453; note: nearly all actives have a fitted effect of over 65% in size
Target sequence (O89049 whole entry, looked up): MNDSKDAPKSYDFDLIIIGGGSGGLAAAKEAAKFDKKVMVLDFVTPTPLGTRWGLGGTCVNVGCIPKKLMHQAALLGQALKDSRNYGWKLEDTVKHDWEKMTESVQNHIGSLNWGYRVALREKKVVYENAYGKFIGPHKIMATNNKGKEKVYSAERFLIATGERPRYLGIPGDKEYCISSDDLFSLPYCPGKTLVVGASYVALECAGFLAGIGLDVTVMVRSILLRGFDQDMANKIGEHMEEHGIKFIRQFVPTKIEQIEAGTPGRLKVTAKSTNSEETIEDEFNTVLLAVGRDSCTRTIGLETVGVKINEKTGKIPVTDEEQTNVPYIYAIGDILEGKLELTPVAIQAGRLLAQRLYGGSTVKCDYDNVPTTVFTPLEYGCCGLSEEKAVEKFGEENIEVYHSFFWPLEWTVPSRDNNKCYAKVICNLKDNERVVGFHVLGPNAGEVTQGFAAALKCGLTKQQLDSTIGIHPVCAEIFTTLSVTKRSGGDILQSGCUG
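Rat TrxR1 (90 nM in the dispensed reagent) was pre-reduced with 400 uM NADPH for 5 min at room temperature, then incubated with compound for 15 min. After 400 uM selenite was added, NADPH fluorescence (Ex 340/Em 450 nm) was followed for 8 min.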
TrxR1 substrate: substrates of rat thioredoxin reductase 1 | purified TrxR1 substrate turnover, NADPH consumption readout | O89049 | Potency, µM (top dose mostly 114 µM) | AID 588456 | hit rate 0.01% among 390,000; note: nearly all actives have a fitted effect of over 50% in size
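Rat TrxR1, dispensed at 90 nM, was prereduced with 400 uM NADPH (final) for 5 min at ~22 deg C, then incubated with compound 15 min before 400 uM selenite. A first-read NADPH fluorescence drop versus no-compound background flagged substrates.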
IDH1 R132H inh: inhibitors of human mutant IDH1 R132H; O75874; IDH1-R132H enzyme, NADPH consumption, diaphorase/resazurin fluorescence; Potency, µM (series often up to 76.6 µM), hits mostly inhibitors; hit rate 0.093% among 390,000; note: nearly all actives have a fitted effect of over 65% in size
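IDH1-R132H (0.5 ug/mL dispensed) in pH 7.5 Tris buffer was preincubated 30 min with compound, then given a substrate mix of 0.016 mM NADPH and 2 mM alpha-KG for 80 min at room temperature; remaining NADPH was read by diaphorase/resazurin fluorescence.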
Coupling enz: coupling enzyme interference in Giardia aldolase counter-screen. coupling enzyme system counterscreen, AmpLite Red fluorescence. activity change, negative = inhibition, % at 58.2 µM, hits read low. hit rate 0.67% among 290,000; in the data active = activity change below about -30%
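Coupling enzymes only (glyceraldehyde-3-phosphate) + compound, at 57.5 uM final, 10 min RT; add substrate/coupling/AmpLite Red mix, 20 min RT; fluorescence ex 525/em 598 nm. Actives flag coupling-system interference.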
A number is an active result; i = inactive; ? = inconclusive; nt = no result shown; ! = not confirmed by another sample; [ ] = remark or other dose. The list is not random: actives were taken first. Their share in the collection is about 1.5%. Unless noted, calls come from the whole dose curve; as a rule, active = well fitted curve in the direction sought with a large enough effect; inconclusive = small, poorly fitted or top-dose-only effect, or another doubt; inactive = no such curve, though single readings can be large; an effect the other way counts as inactive or inconclusive.

SMILES	Eya2 inh	rTrxR1 inhibitor	TrxR1 substrate	IDH1 R132H inh	Coupling enz
CS(=O)(=O)c1ccc(C(=O)NCCN2C(=O)S/C(=C\c3cccnc3)C2=O)cc1[N+](=O)[O-]	i	17.8µM	i	i	i
COC(CN(C(=O)CCl)C(C(=O)NC1CCCCC1)c1ccccc1C)OC (centres undefined)	i	40µM	i	i	i
Cc1oc(-c2ccc(Cl)cc2)nc1CS(=O)CC(=O)NCc1ccccn1 (centres undefined)	i	17.8µM	i	i	nt
CCOC(=O)CNc1ccc2c(c1)OCO2	i	i	i	i	-38
COC(=O)CCC(=O)OC1(C)C(=O)C=C2C=C(C3CC3)N(CCCOC(C)C)C=C2C1=O (centres undefined)	i	?	i	i	-50
COc1cc(OC)cc(-c2nc3ccccc3c(=O)n2OC(=O)c2ccccc2C)c1	i	i	i	i	i
Cc1nc(SCC(=O)NCc2ccco2)c2c3c(sc2n1)CCCC3	i[15.4 µM]	?	i	i	i
COc1cc(OC)c(Nc2c3c(nc4nc(-c5cccs5)nn24)CCCC3)cc1Cl	nt	i	i	32µM	nt
CC(C)S(=O)(=O)N1CCN(c2nc(-c3cccs3)nc3ccccc23)CC1	nt	i	i	nt	nt
COc1cc(OC)cc(C2=Nn3c(nnc3-c3cccc(OC)c3)SC2)c1	nt	nt	nt	nt	i
CCOC(=O)Cc1csc(NC(=O)NC2(C(F)(F)F)Oc3ccccc3O2)n1	i	11µM	i	i	i
N#CCCCS(=O)(=O)c1nnnn1-c1ccc(Br)cc1	nt	nt	nt	nt	i
O=C(CSc1nnc2c(n1)[nH]c1ccc(F)cc12)Nc1ccccc1F	i	i	i	i	i
Cc1nc(C#N)nc(Oc2ccccc2)c1Cl	nt	i	i	nt	nt
CC(C)C(C(=O)O)N1C(=O)/C(=C/c2ccc(Br)cc2)SC1=S (centres undefined)	nt	nt	nt	nt	i
Cc1ccc(-c2csc3ncnc(SCC(=O)NCc4ccc5c(c4)OCO5)c23)cc1	i	i	i	i	i
CN(C)c1ccc(/C=C/c2ccnc3ccc(I)cc23)cc1	nt	i	i	nt	nt
O=c1c2cc(N3CCOCC3)ccc2[nH]c(=S)n1Cc1ccccn1	i	i	i	i	-41
O=S(=O)(NCc1csc(-c2ccccc2)n1)c1ccc(Cl)s1	i	i	i	i	-36
COc1ccc(C(=O)NCC23C=CC(O2)C2C(=O)N(Cc4ccccc4)C(=O)C23)cc1 (centres undefined)	i[15.4 µM]	25.1µM	i	i	i
COc1cc(/C=C/c2ccnc3ccccc23)cc(OC)c1OC	nt	i	i[0.0914 µM]	nt	nt
COc1ccc(CNC(=O)c2c(C)oc3c2C(=O)c2ccccc2C3=O)cc1	i	i	i	i	-45
CCN(CC)c1ccc2c(C)c(Cl)c(=O)oc2c1	i	i	i	i	i
O=S(=O)(c1ccc(F)cc1F)N1CCN(c2nc(-c3cccs3)nc3ccccc23)CC1	nt	i	i	nt	nt
CN(CCO)c1cc(Sc2nc3ccccc3s2)c2nonc2c1[N+](=O)[O-]	i	0.355µM	i	i	i
SMILES	Eya2 inh	rTrxR1 inhibitor	TrxR1 substrate	IDH1 R132H inh	Coupling enz
COc1cccc2c1C(=O)c1c(O)c3c(c(O)c1C2=O)C[C@@](O)(C(=O)CO)C[C@@H]3OC1CC(N)C(O)C(C)O1 (some centres undefined)	nt	i[11.4 µM]	i	i	nt
O=S(=O)(c1ccc(F)cc1)c1snnc1-c1ccccc1	i	i	i	i	-30
CCOC(=O)CSc1nnc(NCC(=O)OC)c(=O)[nH]1	i	10µM	i	i	i
COc1ccccc1N1C(=O)CC(Sc2n[nH]c(-c3cccc(C)c3)n2)C1=O (centres undefined)	i	1.6µM	i	i	i
Cc1nc([N+](=O)[O-])cn1CC(=O)c1ccc2c(c1)OCCO2	nt	i	?	nt	nt
Cc1c(C(=O)NC(C)C)oc2c1-c1[nH]ncc1CC2	i	i	i	i	-39
COc1cc2nc(N3CCCN(C)CC3)nc(NC3CCNCC3)c2cc1OC	nt	i	i	nt	nt
O=C(CCl)Nc1ccccc1C(=O)c1ccccc1	i	20µM	i	i	i
COC(=O)C1=C(C)OC(N)=C(C#N)C1c1cc2cccc(C)c2nc1Cl (centres undefined)	i	nt	nt	nt	i
O=C(Nc1ccccc1F)c1ccc(O)c2ncccc12	i	nt	nt	nt	nt
O=C(NCc1ccc2[nH]c3c(c2c1)CCCC3)N1CCOCC1	i	nt	nt	nt	-53
CN1/C(=C\C=N\O)C(C)(C)c2ccccc21	i	i	i	i	i
O=C(O)C1Nc2c(C(F)(F)F)ccc(Cl)c2C2C=CCC12 (centres undefined)	i	?	i[2.29 µM]	i	i
Cc1ccc(/C=C/C(=O)Nc2cccc3ncccc23)o1	i	10µM	i	i	i
CCCCS(=O)(=O)/C=C\C1C2C=CC(C2)C1S(=O)(=O)CCCC (centres undefined)	i	i	i	i	i
COc1ccccc1C(C)NCC(=O)c1c(C)[nH]c2ccccc12 (centres undefined)	nt	20µM	i	nt	nt
O=S(=O)(NCc1csc(-c2cccnc2)n1)c1ccc(Cl)s1	i	i	i	i	i
O=C(c1ccco1)N1CCN(Cc2csc(-c3ccccc3Cl)n2)CC1	i	71µM	i	i	nt
O=[N+]([O-])C1=CC=C2C(=NC3(CCCCC3)N2O)C1=NCCc1ccccc1	i	i	i	i	-65
Cc1[nH][nH]c(=O)c1C(c1c(C)[nH][nH]c1=O)c1cn(Cc2cccc3ccccc23)c2ccccc12	i	i	i	i	-51
COc1ccc2ccc3c(c2c1)N=C[C@]1(O3)N(C)c2ccccc2C1(C)C	i	i	?	i	-67
CC(=O)Nc1ccc(S(=O)(=O)N2CCc3nc(COc4ccccc4)c4c(c3C2)CO[C@@H](C)C4)cc1	nt	nt	nt	nt	i
NS(=O)(=O)c1ccc(Sc2nc3ccccc3s2)c([N+](=O)[O-])c1	i	i	i	i	i
CCc1ccc(C2/C=C\CNC(c3ccccc3)C(=O)N2Cc2ccc(C)cc2)cc1 (centres undefined)	nt	i	i	nt	i

Screening data: PubChem, National Center for Advancing Translational Sciences (NCATS)
